CSC inhib: cancer stem cell inhibition | cancer stem cell-like cells viability, luminescence | inhibition, % at 7.5 µM | 300,000 tested, 1.1% active; in the data active = inhibition above about 75%; tested in HMLE shEcad cells
Mdm2-MdmX inh: disrupts the human Mdm2-MdmX interaction; SaOS-2 split-luciferase Mdm2/MdmX complementation, luminescence; 330,000 tested, 3% active; O15151+Q00987; inhibition, % at 8 µM;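 active = inhibition of at least 50% at 8 µM in the primary screen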
Beta cell apopt: blocks beta cell apoptosis | INS-1E cytokine-induced death, ATP luminescence, 48 h; percent of positive-control rescue, neutral wells zero | protection from apoptosis, % (concentration not given with the values) | 300,000 tested, 0.8% active;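 active = Every replicate reaches about 75%, or at least half do and their mean reaches it too, limit read from the data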;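 also: higher means more ATP so stronger rescue from cytokine killing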
GRIN3A LBD mod: NR3A (human) ligand-binding domain modulation | NR3A LBD differential scanning fluorimetry, Tm shift; 0% = protein alone, 100% = glycine-bound protein | Tm shift relative to glycine control, % at 25 µM | 340,000 tested, 2.5% active;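 active = melting temperature shift of at least 10% of the positive control shift, at one fixed dose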
SKKanGAS inh: blocks kanamycin growth of S. pyogenes SKKanGAS strain; BacTiter-Glo, 6 h; inhibition, % at 7.5 µM; 300,000 tested, 1.3% active; AID 1662;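 active = mean replicate score, as percent of positive control median, at least 50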;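 also: strain carries kanamycin resistance gene driven by streptokinase promoter and grows in 40 µg/ml kanamycin; loss of luminescence reflects streptokinase promoter inhibition or plain growth inhibition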
MPTP inh: inhibitors of mitochondrial permeability transition pore. isolated mouse mitochondria, Ca2+ swelling absorbance, 30 min. inhibition, % at 10 µM. 360,000 tested, 1.4% active;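 active = inhibition of 50% or more, scaled per plate between neutral and stimulator controls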
Mdm2 MdmX conf: confirmation of human Mdm2/MdmX interaction inhibitors; shares compounds with Mdm2-MdmX inh; inhibition, % at 8 µM; 10,000 tested, 55% active; Mdm2-MdmX binding, luminescent assay; in the data active = inhibition above about 40%
Full FLuc ctr: inhibits full-length luciferase, flagging false Mdm2/MdmX hits. shares compounds with Mdm2-MdmX inh. SaOS-2 full-length luciferase counterscreen, luminescence. inhibition, % at 8 µM. 6,200 tested, 77% active. AID 504607;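 active = mean inhibition at 8 µM reaching about 37%, which flags the compound as non-specific, limit read from the data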;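 also: p53-null SaOS-2 cells with luciferase driven by a doxycycline-inducible promoter; compound on cells about two nights before reading with doxycycline added after day one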
A number is an active result; – = inactive; · = no result given. An excerpt weighted towards active compounds, which were near 6.9% of everything screened.

SMILES	CSC inhib	Mdm2-MdmX inh	Beta cell apopt	GRIN3A LBD mod	SKKanGAS inh	MPTP inh	Mdm2 MdmX conf	others
CC(=O)N1CCc2cc(S(=O)(=O)N3CCc4ccccc4C3)ccc21	·	–	–	–	–	–	·
COc1ccc(C(=O)Nc2cc(C(F)(F)F)ccc2-n2cnc3ccccc32)cc1	–	–	–	13.7	–	–	·
Cc1ccc(C(O)c2ncc(-c3ccc(C(F)(F)F)cc3)[nH]2)cc1F (centres undefined)	·	·	·	·	·	–	·
Cc1nc2c3cc(F)ccc3n(Cc3ccccc3F)c2s1	–	59.4	–	–	–	–	45.4	Full FLuc ctr=78.5
Cc1ccc(OCc2cc(C(=O)N(C)CCc3nc4ccccc4[nH]3)no2)cc1C	·	–	·	–	–	–	·
C=CCOC(=O)C1=C[C@H](C2CC2)[C@@H](CCCO)[C@H](OCC)O1	–	–	–	–	–	–	·
COc1cccc(-c2ccc3ncnc(NCc4ccc5c(c4)OCO5)c3c2)c1	·	74	–	–	·	–	76	Full FLuc ctr=53
O=C(c1ccc(C#CC2(O)CCCCC2)cc1)N1CCN(C(c2ccccc2)c2ccccc2)CC1	77	57	–	12	–	–	–
Cc1cc(C)n2c(NC3CCCCC3)c(-c3ccccn3)nc2n1	·	·	·	·	·	–	·
COc1ccc(C(=O)Nc2ccc(Oc3nc(C)nc4sc(-c5ccccc5)cc34)cc2)cc1OC	–	55.8	–	–	–	–	–
COc1ccc(-c2cc3ccccc3oc2=O)cc1NC(=O)c1ccc(Br)o1	–	59.2	–	–	–	–	–	Full FLuc ctr=–
O=C1/C(=C/c2ccccc2[N+](=O)[O-])COc2ccccc21	–	97.9	–	–	–	–	44.7	Full FLuc ctr=–
Cc1ccccc1C(=O)c1cccn1CC(=O)NCCN1CCN(c2cccc(C)c2C)CC1	–	79.1	–	–	–	–	48.1	Full FLuc ctr=58.7
COc1cc(NC(=O)c2ccno2)cc(C(=O)Nc2cccc(C(F)(F)F)c2)c1	–	–	–	–	–	–	·
O=C(Cc1c(F)cccc1Cl)NNC(=S)Nc1ccc(S(=O)(=O)Nc2ncccn2)cc1	–	–	–	–	–	–	·
Cc1nnc2c3ccccc3c(-c3ccc(O)cc3)nn12	–	66.5	–	–	–	–	–	Full FLuc ctr=61.8
COc1ccc(-c2cc(C)no2)cc1S(=O)(=O)N(C)c1ccc(C)cc1	–	63	–	–	–	–	50	Full FLuc ctr=60
c1ccc(-c2c[n+]3c(n2-c2ccccc2)CCC3)cc1	–	–	–	–	–	–	·
O=C(Nc1ccc(Br)cn1)c1cccc2ccccc12	–	56	–	–	–	–	50	Full FLuc ctr=81
COc1ccc(COC(=O)c2cc([N+](=O)[O-])ccc2N2CCOCC2)cc1F	–	72	–	–	–	–	78	Full FLuc ctr=125
CCCCS(=O)(=O)/C=C\C1C2C=CC(C2)C1S(=O)(=O)CCCC (centres undefined)	–	–	–	–	–	–	·
Cc1cc(=O)n2nc(N3CCC(C(=O)NCc4ccc(Cl)cc4)CC3)sc2n1	–	–	–	–	–	–	·
COC(=O)c1c(-c2ccc(OC)cc2)sc2ccc(N3CCOCC3)cc12	–	57	–	–	·	–	–
Cc1ccc2ncnc(Nc3cccc(C(=O)O)c3)c2c1	–	–	–	–	–	–	·
CN1CCN(C(=O)c2cccc(NS(=O)(=O)c3ccc(Br)cc3)c2)CC1	·	–	–	–	·	–	·
COc1ccc(C=C2SC(=S)NC2=O)cc1	·	·	·	–	·	–	·
Cc1ccc(S(=O)(=O)N2CCC(C(=O)NCCC3=CCCCC3)CC2)c(C)c1	–	–	–	–	–	–	·
COc1cc(NC(=O)C(C)C)ccc1NC(=O)c1cc2ccccc2o1	–	–	–	–	–	–	·
COc1ccc(C(=O)Nc2nc(-c3ccccc3)c(C(C)=O)s2)c(OC)c1	–	57.9	–	–	–	–	–	Full FLuc ctr=113.0
Cc1ccc(C)c(N2CCN(CCCNC(=O)Cn3cccc3C(=O)c3ccccc3C)CC2)c1	–	90.2	–	–	–	–	65.7	Full FLuc ctr=42.6
